Assay [1] can be described thus: NCI Yeast Anticancer Drug Screen. Data for the rad50 strain (AID 155).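 Further: 0% = growth of vehicle-only cultures of the same strain.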 Conditions: S. cerevisiae rad50 strain growth inhibition, active compounds read high. The procedure, abridged:
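Genetically altered yeast (DNA repair pathway); compound treatment; growth inhibition vs vehicle ctrl.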

Assay [2] in a line: NCI Yeast Anticancer Drug Screen. Data for the mec2-1 strain (AID 157). Conditions: S. cerevisiae mec2-1 strain, active compounds read high. The essentials: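 Growth inhibition is read against vehicle-treated controls after compound exposure of the mec2-1 yeast strain, which is defective in DNA damage repair or cell cycle control.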
The nature of assay [3]: NCI Yeast Anticancer Drug Screen. Data for the sgs1 mgt1 strain (AID 161).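 Further: 0% = growth of cultures given vehicle only.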 The following applies: S. cerevisiae sgs1 mgt1 strain, active compounds read high. The essentials: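 Compounds are added to genetically altered yeast, and growth is compared with cultures given vehicle alone to give percent inhibition.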
Assay [4] in a line: NCI Yeast Anticancer Drug Screen. Data for the cln2 rad14 strain (AID 165).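 Further: 0% = growth equal to vehicle treated cultures.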 The following applies: S. cerevisiae cln2 rad14 strain, active compounds read high. The procedure, abridged: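 Growth inhibition, relative to vehicle-treated controls, is the read-out. The test organism is a yeast strain with defined genetic alterations, cln2 rad14.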
The nature of assay [5]: NCI Yeast Anticancer Drug Screen. Data for the bub3 strain (AID 167). The following applies: S. cerevisiae bub3 mutant strain, active compounds read high. The procedure, abridged:
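Yeast carrying a defined mutation is treated with each compound, and growth is compared with that of vehicle-exposed cells to give inhibition.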

A short description of assay [6]: NCI Yeast Anticancer Drug Screen. Data for the mlh1 rad18 strain (AID 175). Conditions: S. cerevisiae mlh1 rad18 strain growth inhibition, active compounds read high. The essentials: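 Cells of a genetically altered yeast strain, deficient in DNA damage repair, were treated with compound. Their growth was then compared with that of vehicle-treated cultures to give inhibition.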

The mark [7] stands for this setting: at 5.0 µM (retest, dose inferred, filed as 0.5).
Setting [8] is: at 50.0 µM (retest, dose inferred, filed as 5.0).

About 79,000 compounds went through this panel and 15% of them were active in at least one assay; those are over-represented in the sample as a whole. Unmarked numbers belong to inactive results. Activity calls are given as the source filed them. No stated cut-off is given here; in the data, active means growth inhibition above about 70%; inactive means the rest.

In the case of `Cc1ccc(OC/C=C/c2ccc(Cl)cc2)cc1`, the growth inhibition in assay [1] (setting [7]) was -2%; in assay [1] (setting [8]) it was 75% (active); in assay [1] (at 50.0 µM) it was 77.2% (active); in assay [2] (setting [7]), 0%; in assay [2] (setting [8]), 88% (active); in assay [2] (at 50.0 µM) it was 53.1%. For the same compound, the growth inhibition is 16% in assay [3] (setting [7]); 91% (active) in assay [3] (setting [8]); 85.2% (active) in assay [3] (at 50.0 µM); -2% in assay [4] (setting [7]); 84% (active) in assay [4] (setting [8]); 65% in assay [4] (at 50.0 µM). For the same compound, the growth inhibition in assay [5] (setting [7]) was 2%; in assay [5] (setting [8]), 86% (active); in assay [5] (at 50.0 µM) it was 67.4%; in assay [6] (setting [7]), 5%; in assay [6] (setting [8]), 90% (active); in assay [6] (at 50.0 µM) it was 85.2% (active).

`COc1cc(NS(=O)(=O)c2ccc(NC(C)c3ccc4cccnc4c3O)cc2)nc(OC)n1` (stereo not given): the growth inhibition in assay [1] (setting [7]) is 3%; in assay [1] (setting [8]), 81% (active); in assay [1] (at 50.0 µM), 95.1% (active); in assay [2] (setting [7]), 2%; in assay [2] (setting [8]) it was 40%; in assay [2] (at 50.0 µM) it was 97.2% (active). Also, the growth inhibition in assay [3] (setting [7]) was 1%; in assay [3] (setting [8]) it was 87% (active); in assay [3] (at 50.0 µM) it was 69.4%; in assay [4] (setting [7]), -3%; in assay [4] (setting [8]) it was 78% (active); in assay [4] (at 50.0 µM), 66%. Also, the growth inhibition in assay [5] (setting [7]) is -2%; in assay [5] (setting [8]), 88% (active); in assay [5] (at 50.0 µM), 96.8% (active); in assay [6] (setting [7]), 5%; in assay [6] (setting [8]) it was 82% (active); in assay [6] (at 50.0 µM) it was 97.3% (active).

On to `CC/C(=C(\CC)c1ccc(O)c(CN(CCO)CCO)c1)c1ccc(O)cc1`, for which the growth inhibition was -3% in assay [1] (setting [7]); 11% in assay [1] (setting [8]); 36.9% in assay [1] (at 50.0 µM); -1% in assay [2] (setting [7]); 5% in assay [2] (setting [8]); 22.2% in assay [2] (at 50.0 µM). For the same compound, the growth inhibition in assay [3] (setting [7]) is -2%; in assay [3] (setting [8]), 28%; in assay [3] (at 50.0 µM), 69.2%; in assay [4] (setting [7]), 0%; in assay [4] (setting [8]), -1%; in assay [4] (at 50.0 µM) it was 0.6%. The growth inhibition in assay [5] (setting [7]) was -5%; in assay [5] (setting [8]) it was 25%; in assay [5] (at 50.0 µM), 12.5%; in assay [6] (setting [7]) it was -2%; in assay [6] (setting [8]) it was 33%; in assay [6] (at 50.0 µM) it was 73.6% (active).

With `CCCOC1(C)CC(c2cc(OC)c(OC)c(OC)c2)c2cc3c(cc2O1)OCO3` (stereo not given), the growth inhibition in assay [1] (setting [7]) is 5%; in assay [1] (setting [8]) it was 96% (active); in assay [1] (at 50.0 µM), 5.1%; in assay [2] (setting [7]), 5%; in assay [2] (setting [8]), 100% (active); in assay [2] (at 50.0 µM) it was 7.75%. In addition, the growth inhibition in assay [3] (setting [7]) was 5%; in assay [3] (setting [8]), 99% (active); in assay [3] (at 50.0 µM), -2.6%; in assay [4] (setting [7]), 4%; in assay [4] (setting [8]), 99% (active); in assay [4] (at 50.0 µM), 34.7%. In addition, the growth inhibition is 5% in assay [5] (setting [7]); 99% (active) in assay [5] (setting [8]); 3.15% in assay [5] (at 50.0 µM); 2% in assay [6] (setting [7]); 99% (active) in assay [6] (setting [8]); 18.9% in assay [6] (at 50.0 µM).

`c1ccc2c(c1)Cc1c-2nc2ccccc2c1N1CCOCC1`: the growth inhibition in assay [1] (setting [7]) is 87% (active); in assay [1] (setting [8]), 98% (active); in assay [1] (at 50.0 µM) it was 97% (active); in assay [2] (setting [7]), 17%; in assay [2] (setting [8]), 99% (active); in assay [2] (at 50.0 µM), 91% (active). The growth inhibition in assay [3] (setting [7]) was 6%; in assay [3] (setting [8]) it was 98% (active); in assay [3] (at 50.0 µM), 82.3% (active); in assay [4] (setting [7]), 18%; in assay [4] (setting [8]), 98% (active); in assay [4] (at 50.0 µM), 34.9%. In addition, the growth inhibition is 54% in assay [5] (setting [7]); 98% (active) in assay [5] (setting [8]); 67.5% in assay [5] (at 50.0 µM); 25% in assay [6] (setting [7]); 98% (active) in assay [6] (setting [8]); 89.7% (active) in assay [6] (at 50.0 µM).

Regarding `O=[N+]([O-])c1ccc2c(c1)/C(=N\O)c1cc(Br)ccc1-2`, the growth inhibition in assay [1] (setting [7]) was 14%; in assay [1] (setting [8]), 39%; in assay [1] (at 50.0 µM), 91.4% (active); in assay [2] (setting [7]), 5%; in assay [2] (setting [8]), 24%; in assay [2] (at 50.0 µM), 71% (active). Moreover, the growth inhibition is 13% in assay [3] (setting [7]); 33% in assay [3] (setting [8]); 67.2% in assay [3] (at 50.0 µM); -2% in assay [4] (setting [7]); 14% in assay [4] (setting [8]); 35.4% in assay [4] (at 50.0 µM). Besides, the growth inhibition in assay [5] (setting [7]) was -5%; in assay [5] (setting [8]), 3%; in assay [5] (at 50.0 µM) it was 13.7%; in assay [6] (setting [7]), 10%; in assay [6] (setting [8]), 29%; in assay [6] (at 50.0 µM), 96.8% (active).

For `Oc1c(Br)cc(Br)cc1C=Nc1ccc(Br)cc1`, the growth inhibition in assay [1] (setting [7]) is 68%; in assay [1] (setting [8]), 98% (active); in assay [1] (at 50.0 µM) it was 80.8% (active); in assay [2] (setting [7]), 55%; in assay [2] (setting [8]), 99% (active); in assay [2] (at 50.0 µM) it was 91.5% (active). For the same compound, the growth inhibition in assay [3] (setting [7]) was 72% (active); in assay [3] (setting [8]), 98% (active); in assay [3] (at 50.0 µM), 89.6% (active); in assay [4] (setting [7]), 44%; in assay [4] (setting [8]), 99% (active); in assay [4] (at 50.0 µM) it was 89.2% (active). For the same compound, the growth inhibition in assay [5] (setting [7]) was 73% (active); in assay [5] (setting [8]), 99% (active); in assay [5] (at 50.0 µM), 89% (active); in assay [6] (setting [7]), 88% (active); in assay [6] (setting [8]), 98% (active); in assay [6] (at 50.0 µM), 87.1% (active).

On to `O=c1oc(-c2ccccc2)nc2ccccc12`, for which the growth inhibition was 4% in assay [1] (setting [7]); 41% in assay [1] (setting [8]); 76.5% (active) in assay [1] (at 50.0 µM); 4% in assay [2] (setting [7]); 17% in assay [2] (setting [8]); 31.2% in assay [2] (at 50.0 µM). For the same compound, the growth inhibition in assay [3] (setting [7]) was 0%; in assay [3] (setting [8]), 9%; in assay [3] (at 50.0 µM), 58.9%; in assay [4] (setting [7]), 4%; in assay [4] (setting [8]), 4%; in assay [4] (at 50.0 µM) it was 27.5%. In addition, the growth inhibition in assay [5] (setting [7]) is 0%; in assay [5] (setting [8]), 11%; in assay [5] (at 50.0 µM), 38.9%; in assay [6] (setting [7]) it was -4%; in assay [6] (setting [8]), 20%; in assay [6] (at 50.0 µM), 42.8%.

Regarding `O=C(CCC1OCCO1)Nc1cc(NCc2ccccc2)ccc1OCc1ccccc1`, the growth inhibition in assay [1] (setting [7]) is 1%; in assay [1] (setting [8]), 48%; in assay [1] (at 50.0 µM), 71.2% (active); in assay [2] (setting [7]), 2%; in assay [2] (setting [8]), 69%; in assay [2] (at 50.0 µM) it was 57%. In addition, the growth inhibition in assay [3] (setting [7]) is -173%; in assay [3] (setting [8]), 73% (active); in assay [3] (at 50.0 µM), 89.4% (active); in assay [4] (setting [7]), 0%; in assay [4] (setting [8]), 16%; in assay [4] (at 50.0 µM), 43.7%. The growth inhibition is 0% in assay [5] (setting [7]); 39% in assay [5] (setting [8]); 65% in assay [5] (at 50.0 µM); 16% in assay [6] (setting [7]); 68% in assay [6] (setting [8]); 70.2% (active) in assay [6] (at 50.0 µM).

As for `CCCCCNC(=O)c1ccc(Cl)c(Cl)c1`, the growth inhibition was 6% in assay [1] (setting [7]); 49% in assay [1] (setting [8]); 64.8% in assay [1] (at 50.0 µM); 5% in assay [2] (setting [7]); 45% in assay [2] (setting [8]); 28.4% in assay [2] (at 50.0 µM). In addition, the growth inhibition in assay [3] (setting [7]) is 7%; in assay [3] (setting [8]), 63%; in assay [3] (at 50.0 µM), 83.2% (active); in assay [4] (setting [7]), 16%; in assay [4] (setting [8]), 41%; in assay [4] (at 50.0 µM) it was 33.5%. Also, the growth inhibition is 10% in assay [5] (setting [7]); 59% in assay [5] (setting [8]); 64.9% in assay [5] (at 50.0 µM); 1% in assay [6] (setting [7]); 62% in assay [6] (setting [8]); 64.6% in assay [6] (at 50.0 µM).

For the origin of these results see PubChem BioAssay (NCI).
